Measurements published in PubChem BioAssay AID1645882 (National Center for Advancing Translational Sciences (NCATS), 2021).
Where “and” joins values, the source holds several entries; their conditions need not be identical. Equal values may be shown once. The whole screen tested about 16,000 compounds, of which about 120 (0.75%) were called active. A call without a number means that no potency is given here. Not shown: some 4% with an inconclusive outcome. The sample holds actives, similar compounds and a random draw of the others, so the mix is not that of the screen. Calls come from the whole dose curve; as a rule, active = well fitted inhibition curve with a large enough effect; inconclusive = small, poorly fitted or top-dose-only effect; inactive = no such curve, though single readings can be large or run the other way. Where a structure was tested more than once in an assay, its records may differ in their call.

The compounds below were run against Rap guanine nucleotide exchange factor 3 (Homo sapiens) (UniProt O95398) (assay: Validation qHTS for antagonist of cAMP-regulated guanine nucleotide exchange factor 3 (EPAC1)). Conditions: EPAC1 Rap1B-BODIPY-GDP exchange, fluorescence; series mostly up to 150 µM.
Rap guanine nucleotide exchange factor 3 (Homo sapiens), sequence (O95398 whole entry, looked up): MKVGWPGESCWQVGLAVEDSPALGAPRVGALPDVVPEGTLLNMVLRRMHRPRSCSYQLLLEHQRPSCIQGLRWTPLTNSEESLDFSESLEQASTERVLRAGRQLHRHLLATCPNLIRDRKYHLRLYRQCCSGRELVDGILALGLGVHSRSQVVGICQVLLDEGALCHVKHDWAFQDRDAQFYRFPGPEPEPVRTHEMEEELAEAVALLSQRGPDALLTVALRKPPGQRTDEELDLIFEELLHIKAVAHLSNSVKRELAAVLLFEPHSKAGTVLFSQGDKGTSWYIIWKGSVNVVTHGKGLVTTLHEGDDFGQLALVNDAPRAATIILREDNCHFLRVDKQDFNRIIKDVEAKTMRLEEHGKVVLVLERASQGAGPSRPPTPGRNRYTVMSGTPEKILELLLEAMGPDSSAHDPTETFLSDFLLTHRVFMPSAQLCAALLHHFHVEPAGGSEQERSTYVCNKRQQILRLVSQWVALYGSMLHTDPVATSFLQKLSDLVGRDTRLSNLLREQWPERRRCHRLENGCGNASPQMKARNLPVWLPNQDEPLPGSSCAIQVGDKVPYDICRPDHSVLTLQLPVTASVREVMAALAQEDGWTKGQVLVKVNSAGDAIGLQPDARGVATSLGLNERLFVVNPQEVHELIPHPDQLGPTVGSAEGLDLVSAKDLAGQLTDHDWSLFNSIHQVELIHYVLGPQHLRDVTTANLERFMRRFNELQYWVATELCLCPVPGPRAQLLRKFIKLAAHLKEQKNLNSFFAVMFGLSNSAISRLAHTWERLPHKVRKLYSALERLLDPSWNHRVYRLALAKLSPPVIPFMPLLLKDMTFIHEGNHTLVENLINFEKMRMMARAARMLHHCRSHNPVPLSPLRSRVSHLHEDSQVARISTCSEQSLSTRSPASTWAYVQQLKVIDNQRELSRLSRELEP
Description: Assay Provider (PI): Xiaodong Cheng Ph.D.
The University of Texas Medical Branch, […], TX
In multi-cellular eukaryotic organisms, the effects of cAMP are transduced by two ubiquitously-expressed intracellular cAMP receptors, the classic protein kinase A/cAMP-dependent protein kinase (PKA/cAPK) and the more recently discovered exchange protein directly activated by cAMP/cAMP-regulated guanine nucleotide exchange factor (EPAC/cAMP-GEF). Both PKA and EPAC are ubiquitously expressed in all tissues, and an increase in intracellular cAMP levels will lead to the activation of both PKA and EPAC. Therefore, careful dissections of the individual role and relative contribution of EPAC and PKA within the overall cAMP signaling in various model systems are critical for further elucidating the mechanism of cAMP signaling. To date no EPAC-specific antagonists and agonist, as well as isoform-specific agonists have been reported, and developing EPAC-specific pharmacological probes to determine the physiological functions that EPAC play in the overall cAMP-mediated signaling remains a major challenge within the research field. Furthermore, identified regulators of EPAC may lead to new mechanism-based therapeutic strategies specifically targeting the EPAC / cAMP-signaling components as EPAC has been implicated to play important roles in major human pathological conditions such as diabetes, heart disease, and cancer.
This qHTS will be used to screen the Molecular Libraries Small Molecule Repository (MLSMR) as a concentration-titration series using the NCGC unique quantitative screening (qHTS) platform to find activators for EPAC1. In addition, this assay will also be used as a counterscreen for the EPAC2 qHTS. This fluorescent based assay is developed and validated for EPAC1 that measures exchange using EPAC effector Rap1 complex with BODIPY-GDP, a GDP analog with a tethered fluorophores. Activators are identified by monitoring the change in fluorescence signal as the exchanged free BODIPY-GDP has a reduced fluorescence compared to Rap1-bound BODIPY-GDP. Increase in signal (activation) is the desired outcome for the EPAC1 agonist while no activity in this assay is desired for the EPAC2 agonist counterscreen.
[1] de Rooij, J., Zwartkruis, F. J., Verheijen, M. H., Cool, R. H., Nijman, S. M., Wittinghofer, A., and Bos, J.L. (1998) Nature 396, 474-477.
Briefly, three uL of reagents (100 nM EPAC1, 250 nM RAP1B-BODIPY-GDP, 50 uM GDP) were dispensed into a 1536-well Greiner black solid-bottom medium binding assay plate. Controls and test compounds (23 nL) were transferred to the plate via a Kalypsys pin tool equipped with a 1536-pin array. The plates were centrifuged at 1,000 rpm for 15 seconds followed by 5 minute incubation at room temperature. The assay plates were read at 5 minute intervals for 30 minutes in the ViewLux plate reader using 480nm excitation and 540nm emission filters. The results were normalized to the […] positive control ATA and DMSO.
Note: nearly all actives have a fitted effect of over 75% in size.
Potency is the fitted concentration of half-maximal effect.

SMILES	Potency
O=C(/C=C/c1ccc(O)c(O)c1)OCCc1ccccc1	inactive
Cc1ccc(C2(O)CCN(CCCC(=O)c3ccc(F)cc3)CC2)cc1	inactive
COc1ccc2c3c1O[C@H]1C[C@H](O)C=C[C@@]31CCN(C)C2	inactive
C[N+](C)(CCCCCC[N+](C)(C)CCCN1C(=O)c2ccccc2C1=O)CCCN1C(=O)c2ccccc2C1=O	inactive
CSc1nc(C(=O)NCc2nc(-c3cccc(NC(=O)c4ccc(C)s4)c3)oc2C)cs1	inactive
CC(C)=CCc1c2c(c(O)c3c(=O)c(O)c(-c4ccccc4)oc13)C=CC(C)(C)O2	inactive
Cc1ccc2c(Cl)cc(Cl)c(O)c2n1	inactive
N[C@@H](Cc1ccc(O)c(I)c1)C(=O)O	inactive
COc1ccc(-c2nc3cnc(Nc4cccc(OC)c4)nc3n(Cc3cccs3)c2=O)cc1	100 µM (active)
CC(=O)[C@H](CC(C)C)NC(=O)[C@@H](CC(C)C)NC(=O)[C@H](CC(C)C)NC(=O)OCc1ccccc1	inactive
S=C=Nc1ccc(N=C=S)cc1	inactive
CO[C@@H]1[C@@H](O[C@@H]2O[C@H](C)[C@@H](O[C@H]3C[C@@](C)(O)[C@@H](O)[C@H](C)O3)[C@H](N(C)C)[C@H]2O)[C@@H](CC=O)C[C@@H](C)[C@@H](O[C@@H]2CC[C@H](N(C)C)[C@@H](C)O2)/C=C/C=C/C[C@@H](C)OC(=O)C[C@H]1OC(C)=O	inactive
CN(C)c1ccc(/C=C2/C(=O)Nc3ccccc32)cc1	inactive
CN(C)c1ccc(/C=C/c2ccnc3ccc4ccccc4c23)cc1	100 µM (active)
CCCC(=O)c1cc(O)c(O)cc1O	63.1 µM (active)
Cc1coc2c1C(=O)C(=O)c1c-2ccc2c1CCCC2(C)C	inactive
CN(C)c1ccc(/C=C2\C(=O)Nc3ccccc32)cc1	inactive
Cc1ccccc1C(=O)NC(C)c1nnc2n1CCN(Cc1ccc(F)cc1)CC2 (centres undefined)	inactive
O=C(/C=C/c1ccc(O)c(O)c1)OC(Cc1ccc(O)c(O)c1)C(=O)O (centres undefined)	inactive and 100 µM (active)
CCCCCCCCCCCCCCCC[n+]1ccc(C)c2ccccc21	63.1 µM (active)
O=C(Nc1cccc(C(=O)Nc2ccc(S(=O)(=O)O)c3cc(S(=O)(=O)O)cc(S(=O)(=O)O)c23)c1)Nc1cccc(C(=O)Nc2ccc(S(=O)(=O)O)c3cc(S(=O)(=O)O)cc(S(=O)(=O)O)c23)c1	25.1 µM (active)

SMILES	Potency
O=C(O)c1cc(-c2ccccc2)nc2ccccc12	inactive
C1=C(c2ccc3c(c2)CN(Cc2cccn2-c2ncccn2)CCO3)Cc2ccccc21	inactive
CCCc1c(OCCCCc2nn[nH]n2)ccc(C(C)=O)c1O	inactive
Cc1cccc(CN2CCc3nnc(C(C)NC(=O)C4CCOCC4)n3CC2)c1 (centres undefined)	inactive
Cc1c(-c2ccccc2)oc2cc(O)ccc2c1=O	inactive
CC(C)c1c(C(=O)NCC(C)(C)N2CCOCC2)cnn1-c1nccc(-c2ccccc2F)n1	inactive
COC(=O)[C@@H]1[C@@H]2C[C@H]3c4[nH]c5ccccc5c4CCN3C[C@@H]2CC[C@@H]1O	inactive
O=C(O)CCCc1ccccc1	inactive
CCOc1cc(OCC)c(C(=O)CCC(=O)O)cc1OCC	inactive
N#C/C(=C\c1ccc(O)c(O)c1)C(N)=O	inactive
Cc1c(S(=O)(=O)O)oc2c1C(=O)C(=O)c1c-2ccc2c1CCCC2(C)C	100 µM (active)
COC(=O)c1ccc(CN2CCOc3ccc(C(O)c4cccnc4)cc3C2)cc1 (centres undefined)	inactive
O=C1Nc2ccc(I)cc2/C1=C/c1cc(Br)c(O)c(Br)c1	89.1 µM (active) and 79.4 µM (active) and inactive
Fc1ccc(Nc2ccnc(-c3ccc4c(c3)OCO4)n2)cc1	inactive
COc1ccc(C(=O)NCC2Cc3cc(C)cc(-c4cc(C(C)=O)ccc4F)c3O2)c(OC)c1OC (centres undefined)	inactive
O=c1c(O)c(-c2ccc(O)cc2O)oc2cc(O)cc(O)c12	inactive
CCOc1nc2cccc(C(=O)OC(C)OC(=O)OC3CCCCC3)c2n1Cc1ccc(-c2ccccc2-c2nn[nH]n2)cc1 (centres undefined)	89.1 µM (active)
Cc1ccc(C(=O)Nc2ccc(S(=O)(=O)O)c3cc(S(=O)(=O)O)cc(S(=O)(=O)O)c23)cc1NC(=O)c1cccc(NC(=O)Nc2cccc(C(=O)Nc3cc(C(=O)Nc4ccc(S(=O)(=O)O)c5cc(S(=O)(=O)O)cc(S(=O)(=O)O)c45)ccc3C)c2)c1	inactive
CC(C)CCCC(C)C1CCC2C3CC=C4CC(=O)CC[C@@]4(C)C3CC[C@@]12C (some centres undefined)	inactive
N[C@H](C(=O)O)c1cc(O)cc(O)c1	inactive
COC(=O)/C(C)=C/CC12OC(C)(C)C3CC(C=C4C(=O)c5cc6c(c(CCC(C)(C)Cl)c5OC431)OC1(C)CCC(=C(C)C)C6C1)C2=O (centres undefined)	inactive

SMILES	Potency
Nc1nc2c(c(=O)[nH]1)N(C=O)C(CNc1ccc(C(=O)NC(CCC(=O)O)C(=O)O)cc1)CN2 (centres undefined)	inactive
CC(=O)Oc1c2c(c3c(c1CC=C(C)C)O[C@@]14C(=CC5CC1C(C)(C)OC4(C/C=C(\C)C(=O)O)C5=O)C3=O)OC(C)(CCC=C(C)C)C=C2 (some centres undefined)	89.1 µM (active)
CC(C)(Sc1ccc(CCN(CCCCC2CCCCC2)C(=O)NC2CCCCC2)cc1)C(=O)O	44.7 µM (active)
C=CC1=C(C)C2=CC3=NC(=C(CC(=O)[O-])C4=NC(=C(C)C4=C([O-])[O-])C=c4[n-]c(c(C)c4CC)=CC1=N2)C(CCC(=O)[O-])C3C.[Cu+2].[Na+].[Na+].[Na+] (centres undefined)	89.1 µM (active)
CCC(=O)c1c(O)cc(O)cc1O	inactive
COc1ccc(-c2coc3cc(O)cc(O)c3c2=O)cc1	inactive
C=C1[C@@H](O)[C@H](CC(C)C)N(Cc2ccccc2Br)S1(=O)=O	89.1 µM (active)
COc1ccc2c(c1OC)C(=O)O[C@H]2C1c2c(cc3c(c2OC)OCO3)CCN1C (some centres undefined)	inactive
CCc1ccc(CCOc2ccc(CC3SC(=O)NC3=O)cc2)nc1 (centres undefined)	inactive
O=C(Nc1ccc(C(=O)O)c(O)c1)c1ccccc1	inactive
CC(N)C(=O)OC(C)(C)Cc1ccc(Cl)cc1 (centres undefined)	inactive
N#C/C(=C\c1ccc(O)c(O)c1)C(=O)NCCCc1ccccc1	63.1 µM (active) and inactive
CN(C)/N=N/c1nc[nH]c1C(N)=O	inactive
Oc1ccc(Cl)cc1Sc1cc(Cl)ccc1O	inactive
CCN1CCN(C(=O)c2sc3ncnc(NCC4CCCO4)c3c2C)CC1 (centres undefined)	inactive
O=C(Nc1ccc(C(=O)Nc2ccc(C(=O)Nc3ccc(S(=O)(=O)O)c4cc(S(=O)(=O)O)cc(S(=O)(=O)O)c34)cc2)cc1)Nc1ccc(C(=O)Nc2ccc(C(=O)Nc3ccc(S(=O)(=O)O)c4cc(S(=O)(=O)O)cc(S(=O)(=O)O)c34)cc2)cc1	39.8 µM (active) and 8.91 µM (active)
O=C(Nc1nccs1)[C@@H]1CC=C[C@@H]2CCN(Cc3ccccc3)C(=O)[C@@H]21	inactive
Cc1ccc(-c2ccnc(-n3ncc(C(=O)NCCN4CCOCC4)c3C3CC3)n2)o1	inactive
Cc1c(C)c2c(c(C)c1O)CC[C@@](C)(CCC[C@H](C)CCC[C@H](C)CCCC(C)C)O2	inactive
CN(C)C(=O)CCSC(SCCC(=O)O)c1cccc(/C=C/c2ccc3ccc(Cl)cc3n2)c1 (centres undefined)	inactive
Oc1cc(O)c2c(c1)O[C@H](c1ccc(O)c(O)c1)[C@@H](O)C2	inactive

SMILES	Potency
CC(=O)Oc1c(-c2ccccc2)oc2c(CC=C(C)C)c3c(c(OC(C)=O)c2c1=O)C=CC(C)(C)O3	inactive
CCCc1c(OCCCOc2ccc(OCC(=O)O)cc2)ccc(C(C)=O)c1O	inactive
C[N+](C)(CCCCCC[N+](C)(C)C1c2ccccc2-c2ccccc21)C1c2ccccc2-c2ccccc21	inactive
N#C/C(=C\c1c[nH]c2ccccc12)C(=O)c1ccc(O)c(O)c1	inactive
CC1(COc2ccc(C[C@H]3SC(=O)NC3=O)cc2)CCCCC1	89.1 µM (active)
C(=C\c1ccncc1)/c1ccccc1	inactive
N[C@@H](Cc1ccc(O)c(O)c1)C(=O)O	inactive
N#C/C(=C\c1ccc(O)c(O)c1)C(=O)NCCc1ccccc1	inactive
COCCn1c(=O)c(-c2cc(F)cc(F)c2)nc2cnc(Oc3ccc(OC)cc3)nc21	inactive
O=S(=O)(O)c1cc(N=C=S)ccc1/C=C/c1ccc(N=C=S)cc1S(=O)(=O)O	35.5 µM (active)
CC(=O)CC(c1ccccc1)c1c(O)c2ccccc2oc1=O (centres undefined)	inactive
COc1ccccc1CNc1nc(-c2ccc(N(C)C)cc2)nc2ccccc12	inactive
COc1ccccc1C1CN(CCNC(=O)c2cscn2)Cc2ccccc2O1 (centres undefined)	inactive
O=C(Nc1ccc([N+](=O)[O-])cc1Cl)c1cc(Cl)ccc1O	inactive
Nc1ccc(/C=C/c2ccc(N)cc2S(=O)(=O)O)c(S(=O)(=O)O)c1	inactive
O=C(Nc1ccccc1)O[C@@H]1C[C@H]2CCCC(=O)N3CC[C@@H](C1)[C@@H]23	inactive
O=C(/C=C\c1ccc(O)c(O)c1)O[C@@H](Cc1ccc(O)c(O)c1)C(=O)O	inactive
O=c1cc(-c2ccc(O)cc2)oc2cc(O)cc(O)c12	inactive
CCc1oc2ccccc2c1C(=O)c1cc(I)c(O)c(I)c1	56.2 µM (active)
CCCCc1oc2ccccc2c1C(=O)c1cc(I)c(OCCN(CC)CC)c(I)c1	inactive
Oc1c(Cl)cc(Cl)cc1Sc1cc(Cl)cc(Cl)c1O	79.4 µM (active)
